From PubChem BioAssay
Activity calls are given as the source filed them. Unless noted, the rule behind the calls is not given here.

Tests used:
[1] = A549 cell viability effects, profiling panel, calcein-AM fluorescence, 48 h, basal (AID 1162); conditions: higher = more signal; note: test concentration not given here
[2] = adipocyte viability effects, profiling panel, cell-based, 3T3-L1 adipocytes, calcein-AM fluorescence, 48 h, basal (AID 1163); conditions: 3T3-L1 adipocytes viability, higher = more signal; note: test concentration not given here
[3] = HepG2 cell viability effects, profiling panel, calcein-AM fluorescence, 48 h, basal (AID 1164); conditions: higher = more signal; note: test concentration not given here
[4] = MM1S cell viability effects, profiling panel, calcein-AM fluorescence, 48 h, basal (AID 1165); conditions: higher = more signal;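 note: viability of MM1S multiple myeloma cells under basal unstimulated conditions; test concentration not given here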
[5] = basal RPMI8226 viability, no added stimulus, profiling panel, cell-based, calcein-AM fluorescence, 48 h, PK04 Diversity Set (AID 1166); conditions: RPMI8226 myeloma viability, higher = more signal;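 note: cells grown under basal conditions without added stimulus; test concentration not given here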
[6] = basal HepG2 mitochondrial membrane potential changes, profiling panel, cell-based, JC-1 fluorescence, 24 h, 100 nL compound (AID 1167); conditions: higher = more signal; note: test concentration not given here
[7] = basal 3T3-L1 adipocyte mitochondrial potential changes, profiling panel, cell-based, JC-1 fluorescence, 3T3-L1 adipocytes, 24 h, 100 nL compound (AID 1168); conditions: JC-1 mitochondrial fluorescence, higher = more signal, called active from +8 up or from −8 down; note: test concentration not given here
[8] = basal RPMI8226 mitochondrial membrane potential changes, profiling panel, cell-based, JC-1 fluorescence, 24 h, 100 nL compound (AID 1169); conditions: RPMI8226 myeloma, JC-1 mitochondrial potential fluorescence, higher = more signal; note: test concentration not given here
[9] = basal MM1S mitochondrial membrane potential changes, profiling panel, cell-based, JC-1 fluorescence, 24 h, 100 nL compound (AID 1170); conditions: higher = more signal; note: test concentration not given here
[10] = A549 lung cancer cell viability effects, profiling panel, resazurin fluorescence, 24 h, PK04 Diversity Set (AID 1171); conditions: higher = more signal, called active from +8 up or from −8 down; note: test concentration not given here
[11] = HepG2 liver cancer cell viability effects, profiling panel, resazurin fluorescence, 24 h, PK04 Diversity Set (AID 1172); conditions: higher = more signal; note: test concentration not given here
[12] = basal S. cerevisiae growth modulation, no modifier, primary screen, OD600, strain BY4716, 24 h, basal condition (AID 1173); conditions: OD600, 24 h, higher = more signal, called active from +8 up or from −8 down
[13] = MM1S myeloma cell viability, profiling panel, resazurin fluorescence, basal, 24 h, PK04 Diversity Set (AID 1174); conditions: higher = more signal, called active from +8 up or from −8 down;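 note: MM1S multiple myeloma cell line; test concentration not given here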
[14] = biological target: Dihydroorotate dehydrogenase (quinone), mitochondrial (Plasmodium falciparum (isolate 3D7)) (UniProt Q08210); assay: PfDHODH enzyme inhibitors, primary screen, biochemical, C-terminal His tag, absorbance 600 nm (AID 1175); conditions: DCIP absorbance 600 nm, higher = more signal, called active from +8 up or from −8 down;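 note: recombinant parasite enzyme with a five histidine tag at its C terminus; test concentration not given here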
Dihydroorotate dehydrogenase (quinone), mitochondrial (Plasmodium falciparum (isolate 3D7)), sequence (Q08210 whole entry, looked up): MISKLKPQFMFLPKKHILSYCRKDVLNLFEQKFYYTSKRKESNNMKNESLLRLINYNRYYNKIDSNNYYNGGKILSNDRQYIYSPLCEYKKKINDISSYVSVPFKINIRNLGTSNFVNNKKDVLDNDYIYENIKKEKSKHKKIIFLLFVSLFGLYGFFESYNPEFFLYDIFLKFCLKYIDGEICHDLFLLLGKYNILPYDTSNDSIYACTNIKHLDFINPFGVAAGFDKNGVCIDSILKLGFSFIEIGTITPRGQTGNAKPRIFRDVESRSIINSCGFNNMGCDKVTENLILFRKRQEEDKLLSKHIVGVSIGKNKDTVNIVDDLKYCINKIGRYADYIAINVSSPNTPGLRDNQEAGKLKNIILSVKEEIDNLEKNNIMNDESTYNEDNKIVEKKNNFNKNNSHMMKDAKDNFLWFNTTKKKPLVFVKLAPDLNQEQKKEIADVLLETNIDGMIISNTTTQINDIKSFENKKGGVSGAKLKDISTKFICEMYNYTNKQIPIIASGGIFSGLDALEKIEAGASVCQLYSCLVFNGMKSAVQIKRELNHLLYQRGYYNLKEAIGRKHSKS

[15] = P. aeruginosa biofilm formation inhibitors, primary screen, strain PAO1, LB-PBS medium, absorbance 600 nm (AID 1176); note: test concentration not given here; conditions: P. aeruginosa PAO1 growth/biofilm, A600, 12 h; higher = more signal
[16] = S. cerevisiae RM11-1a growth modifiers, primary screen, strain RM11-1a, OD600, basal, 24 h (AID 1177); conditions: OD600, 24 h, higher = more signal, called active from +8 up or from −8 down;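 note: cultures grown under basal conditions with no added stressor; test concentration not given here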
[17] = E. coli acrAB mutant growth effects, primary screen, E. coli filamentation inducers, strain DRC39, OD650, 24 h (AID 1178); conditions: higher = more signal, called active from +8 up or from −8 down;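 note: growth measured as culture turbidity by optical density at 650 nm; test concentration not given here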
[18] = E. coli acrAB mutant growth effects, primary screen, E. coli filamentation inducers, strain DRC39, OD650, 48 h (AID 1179);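 note: screen aims at cell division blockers that make cells filament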; conditions: E. coli DRC39 delta-acrAB growth, higher = more signal, called active from +8 up or from −8 down
[19] = RPMI8226 myeloma cell viability, profiling panel, resazurin fluorescence, basal, 24 h, PK04 Diversity Set (AID 1180); conditions: higher = more signal;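 note: RPMI8826 multiple myeloma cell line at 5000 cells per well; test concentration not given here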
[20] = biological target: E3 ubiquitin-protein ligase XIAP (Homo sapiens) (UniProt P98170); assay: XIAP binders, primary screen, biophysical, small-molecule microarray, fluorescence 635 nm (AID 1181); conditions: small-molecule microarray binding, higher = more signal;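 note: score merges 667 nm emission and signal to noise over triplicate slides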
E3 ubiquitin-protein ligase XIAP (Homo sapiens), sequence (P98170 whole entry, looked up): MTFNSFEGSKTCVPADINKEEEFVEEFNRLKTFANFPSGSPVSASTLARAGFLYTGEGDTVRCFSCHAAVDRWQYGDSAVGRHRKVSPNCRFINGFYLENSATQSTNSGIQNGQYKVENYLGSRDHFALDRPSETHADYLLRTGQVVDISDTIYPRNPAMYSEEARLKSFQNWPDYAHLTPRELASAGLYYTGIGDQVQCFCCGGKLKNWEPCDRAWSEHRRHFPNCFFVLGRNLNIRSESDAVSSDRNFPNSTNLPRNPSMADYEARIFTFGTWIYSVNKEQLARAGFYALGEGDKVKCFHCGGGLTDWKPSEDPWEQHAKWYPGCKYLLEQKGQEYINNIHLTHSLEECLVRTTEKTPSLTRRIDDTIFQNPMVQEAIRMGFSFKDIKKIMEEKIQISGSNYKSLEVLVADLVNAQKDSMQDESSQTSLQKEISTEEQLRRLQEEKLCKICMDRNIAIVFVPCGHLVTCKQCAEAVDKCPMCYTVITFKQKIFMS

Structure (SMILES)	z-score [1]	z-score [2]	z-score [3]	z-score [4]	z-score [5]	z-score [6]	z-score [7]	z-score [8]	z-score [9]	z-score [10]	z-score [11]	z-score [12]	z-score [13]	composite z-score [14]	z-score [15]	z-score [16]	z-score [17]	z-score [18]	z-score [19]	composite z-score [20]
COc1cc(NN2C(C(O)C3CCCCC3)C=CC3C(=O)N(c4ccccc4)C(=O)C32)cc(OC)c1OC (stereo not given)	-0.278	0.0809	0.736	-0.434	-1.8	-1.08	0.0506 (inactive)	-0.741	0.439	-1.37 (inactive)	-1.64	1.2 (inactive)	-1.62 (inactive)	-0.0779 (inactive)	0.698 (inactive)	0.135 (inactive)	-0.0089 (inactive)	-0.545 (inactive)	-1.67	0.337
Cc1ccc(F)cc1S(=O)(=O)N[C@@H]1CCN(Cc2cccc3[nH]ccc23)C1	0.139	-0.658	-0.415	-1.14	-0.864	0.0617	-0.65 (inactive)	0.263	-0.161	-0.398 (inactive)	-0.921	-2.03 (inactive)	-0.182 (inactive)	0.31 (inactive)	0.343 (inactive)	-0.367 (inactive)	-0.429 (inactive)	-1.32 (inactive)	-0.504	-0.02
[N-]=[N+]=Nc1ccccc1C[C@]1(C(=O)O)N=C(c2ccc(OCCCO)cc2)O[C@H]1c1ccccc1N=[N+]=[N-]	-0.35	0.22	0.0698	-2.38	-1.43	-0.914	-0.424 (inactive)	-0.739	0.51	-0.371 (inactive)	0.675	-2.36 (inactive)	-0.0953 (inactive)	0.463 (inactive)	1.13 (inactive)	-0.296 (inactive)	2.43 (inactive)	0.76 (inactive)	-0.215	-0.145
CCCCNC(=O)c1ccc(C#C[Si](C(C)C)(C(C)C)C(C)C)c(OC(C)=O)c1	-0.487	0.95	-2.45	-2.22	-4.09	-2.34	-0.281 (inactive)	-1.1	-1.04	-0.363 (inactive)	0.236	-0.152 (inactive)	0.219 (inactive)	-1.29 (inactive)	-0.623 (inactive)	0.0679 (inactive)	0.119 (inactive)	-0.0634 (inactive)	0.234	-0.165
C=CCNC(=O)[C@H]1[C@@H]2C(=O)O[C@@H](c3ccccc3)[C@@H](c3ccccc3)N2[C@@H](c2ccc(O)cc2)[C@]12C(=O)N(C(=O)OCCOC)c1ccc(C#CCC(C(=O)OC)C(=O)OC)cc12	1.1	-0.206	-0.615	-2.93	-4.49	-1.26	0.448 (inactive)	-1.34	-1.83	0.979 (inactive)	0.238	1.34 (inactive)	-1.25 (inactive)	0.638 (inactive)	2.17 (inactive)	2.19 (inactive)	0.216 (inactive)	0.136 (inactive)	-4.72	-0.0251
CN(C)CCCC[C@@H]1NC(=O)[C@@H]2C[C@H](C(=O)O)[C@H](c3cccc(OCCO)c3)N2C1=O	0.0184	0.13	0.201	0.238	0.312	1.05	-0.864 (inactive)	-0.804	0.174	0.593 (inactive)	-0.0398	-0.79 (inactive)	0.472 (inactive)	-0.126 (inactive)	0.808 (inactive)	-0.547 (inactive)	-0.175 (inactive)	0.494 (inactive)	0.259	-0.0398
CCCCC(=C=CC[C@H](O)c1ccc(OCCO)cc1)C[C@H](O)c1cc(Cl)cc(Cl)c1O	-0.217	-0.185	-0.197	-3.34	-2.76	-2.43	-0.368 (inactive)	-0.773	-0.349	1.17 (inactive)	0.984	-4.58 (inactive)	0.437 (inactive)	-1.74 (inactive)	0.579 (inactive)	-0.674 (inactive)	0.947 (inactive)	0.514 (inactive)	1.36	-0.0773
C=C(C(=O)CC[C@@H](OC(=O)c1ccccc1-c1ccccc1C(=O)O)c1ccccc1OCCO)C(C)C	-0.0081	0.707	-0.188	-2.67	-1.92	-1.1	0.758 (inactive)	0.0612	-0.281	0.63 (inactive)	0.942	-2.55 (inactive)	0.132 (inactive)	-1.52 (inactive)	0.743 (inactive)	-0.639 (inactive)	0.475 (inactive)	0.13 (inactive)	0.131	0.209
O=C1N[C@@H](Cc2ccccc2)C(=O)N2[C@@H]1C[C@@H](C(=O)O)[C@H]2c1ccc(O)cc1	-0.178	0.699	-0.361	-3.36	0.293	0.873	0.649 (inactive)	0.201	-0.75	-0.182 (inactive)	-0.425	-1.14 (inactive)	0.746 (inactive)	-0.708 (inactive)	-0.13 (inactive)	-0.319 (inactive)	-0.143 (inactive)	-0.803 (inactive)	0.0674	0.0518
